Bioassay records (PubChem BioAssay)
PRMT1 FP inh: inhibitors of human PRMT1; AID 652257; Q99873; recombinant PRMT1, activity-based probe fluorescence polarization; inhibition, % at 2.79 µM; actives 1.3% (n = 370,000);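 active = inhibition above about 21% made by adding two undisclosed values, limit read from the data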
Rtt109 HAT inh: blocks Candida albicans Rtt109/Vps75 acetyltransferase activity. inhibition, % at 34.9 µM. Q5AAJ8. actives 0.16% (n = 330,000). purified Rtt109/Vps75, ThioGlo CoA-SH fluorescence, 4 h;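 active = inhibition of at least 50% in every replicate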
ABHD5 PLIN5 PPI: ABHD5-PLIN5 protein interaction inhibition. actives 0.78% (n = 360,000). AID 602281. Q00G26+Q8WTS1. inhibition, % at 4 µM. Split G. princeps luciferase complementation, luminescence, 4 h;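 active = inhibition above the mean inhibition across every tested compound plus 3 SD, cut at about 22% in these data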
rCAG RNA binder: r(CAG) repeat RNA binding. TO-PRO-1 dye displacement fluorescence. inhibition, % at 3 µM. actives 1.3% (n = 370,000);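 active = inhibition above the plate cutoff, the mean of all test compounds on that plate plus 3 SD, cut at about 35% in these data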;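 also: higher means more dye released from RNA so lower well fluorescence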
LANA-H2A inh: blocks KSHV LANA binding to histone H2A/H2B; cell-free LANA-H2A/H2B peptide, fluorescence polarization; actives 0.6% (n = 320,000); AID 2629; Q9QR71; inhibition, % (test concentration not listed); in the data active = inhibition mostly above about 10%, no sharp cut-off; inactive = mostly below about 6.7%
Target sequence (Q9QR71 whole entry, looked up): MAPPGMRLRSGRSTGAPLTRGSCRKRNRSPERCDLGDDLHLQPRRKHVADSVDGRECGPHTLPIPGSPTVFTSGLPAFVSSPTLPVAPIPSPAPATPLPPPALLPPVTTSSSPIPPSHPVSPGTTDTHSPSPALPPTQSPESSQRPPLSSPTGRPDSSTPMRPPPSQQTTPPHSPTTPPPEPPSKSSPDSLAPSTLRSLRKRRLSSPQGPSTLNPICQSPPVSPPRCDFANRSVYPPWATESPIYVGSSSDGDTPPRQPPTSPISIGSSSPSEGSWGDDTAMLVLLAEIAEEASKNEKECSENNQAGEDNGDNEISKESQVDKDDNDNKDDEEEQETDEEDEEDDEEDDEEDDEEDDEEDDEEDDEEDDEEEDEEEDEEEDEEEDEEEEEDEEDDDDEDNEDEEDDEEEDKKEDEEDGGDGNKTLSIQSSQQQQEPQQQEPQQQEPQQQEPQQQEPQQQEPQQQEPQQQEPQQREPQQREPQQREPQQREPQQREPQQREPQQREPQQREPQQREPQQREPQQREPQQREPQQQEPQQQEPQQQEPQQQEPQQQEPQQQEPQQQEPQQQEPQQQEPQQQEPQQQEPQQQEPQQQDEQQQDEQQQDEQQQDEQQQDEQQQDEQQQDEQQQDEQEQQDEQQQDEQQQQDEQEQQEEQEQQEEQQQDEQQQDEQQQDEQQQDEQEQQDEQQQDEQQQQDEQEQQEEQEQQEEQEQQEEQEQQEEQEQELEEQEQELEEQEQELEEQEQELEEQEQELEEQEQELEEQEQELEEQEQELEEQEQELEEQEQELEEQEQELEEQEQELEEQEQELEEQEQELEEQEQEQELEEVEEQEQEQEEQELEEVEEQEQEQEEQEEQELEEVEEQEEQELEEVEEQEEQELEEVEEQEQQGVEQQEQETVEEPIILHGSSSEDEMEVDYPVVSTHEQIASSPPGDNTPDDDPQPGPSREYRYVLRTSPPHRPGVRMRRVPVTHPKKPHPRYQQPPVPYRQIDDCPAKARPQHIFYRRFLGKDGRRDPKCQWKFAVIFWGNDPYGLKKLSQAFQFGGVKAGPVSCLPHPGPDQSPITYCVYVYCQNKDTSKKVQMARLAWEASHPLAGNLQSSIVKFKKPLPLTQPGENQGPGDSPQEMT
ALR H2O2 inh: human ALR oxidase inhibition via reduced H2O2. purified ALR, DTT oxidation, H2O2 HRP-luminol luminescence. actives 3.8% (n = 290,000). inhibition, % (concentration not given with the values);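 active = mean replicate inhibition above about 79%, with every replicate also reaching it, limit read from the data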
A number is an active result. Compounds with a hit are over-represented: about 5.9% of the library has one in this group of screens.

`Cc1nn(Cc2ccccc2)c(Cl)c1/C=N/NC(=O)c1cccnc1` gave PRMT1 FP inh inactive, Rtt109 HAT inh inactive, ABHD5 PLIN5 PPI inactive, rCAG RNA binder inactive, LANA-H2A inh inactive and ALR H2O2 inh inactive.
Screening Cc1ccc(-c2nn(-c3ccccc3)cc2C=C2C(=O)CC(C)(C)CC2=O)cc1 returned PRMT1 FP inh inactive, Rtt109 HAT inh inactive, ABHD5 PLIN5 PPI inactive, rCAG RNA binder inactive, LANA-H2A inh inactive and ALR H2O2 inh inactive.
CNC(=O)COC(=O)c1cc(F)c(F)cc1Cl was read as PRMT1 FP inh inactive, Rtt109 HAT inh inactive, ABHD5 PLIN5 PPI inactive, rCAG RNA binder inactive, LANA-H2A inh 20 and ALR H2O2 inh inactive.
C=CCN1C[C@H](COC(=O)c2ccc(C)c(C)c2)Oc2cccc(F)c2S1(=O)=O was read as PRMT1 FP inh inactive and rCAG RNA binder inactive.
For Cc1cc(=O)[nH]c(SCC(=O)Nc2ccc(S(=O)(=O)N3CCCCC3)cc2)n1 the results were PRMT1 FP inh inactive, Rtt109 HAT inh inactive, ABHD5 PLIN5 PPI inactive, rCAG RNA binder inactive, LANA-H2A inh inactive and ALR H2O2 inh 98.
For COc1ccc(-c2nc(CS(=O)CC(=O)NC3CCCCC3)c(C)o2)cc1OC (stereo not given) the results were Rtt109 HAT inh inactive, ABHD5 PLIN5 PPI inactive, LANA-H2A inh inactive and ALR H2O2 inh 99.
Screening COc1c(Cl)cc(C(=O)NN)cc1Cl returned PRMT1 FP inh inactive, Rtt109 HAT inh inactive, ABHD5 PLIN5 PPI inactive, rCAG RNA binder inactive, LANA-H2A inh inactive and ALR H2O2 inh 88.9.
Screening O=C(NC1CC2CCC(C1)N2Cc1nnnn1Cc1ccco1)NC12CC3CC(CC(C3)C1)C2 (stereo not given) returned PRMT1 FP inh inactive, Rtt109 HAT inh inactive, ABHD5 PLIN5 PPI inactive, rCAG RNA binder inactive, LANA-H2A inh inactive and ALR H2O2 inh 79.7.
`Cc1cc2oc3cc(NCCC4CCCN4C)ccc3c(=O)c2cc1C` (stereo not given) gave PRMT1 FP inh inactive, Rtt109 HAT inh inactive, ABHD5 PLIN5 PPI inactive, rCAG RNA binder inactive, LANA-H2A inh inactive and ALR H2O2 inh 90.8.
CCN(CCCNc1ncnc2nc[nH]c12)c1cccc(C)c1 was read as PRMT1 FP inh inactive, Rtt109 HAT inh inactive, ABHD5 PLIN5 PPI inactive, rCAG RNA binder inactive, LANA-H2A inh inactive and ALR H2O2 inh 99.
`CCCC(=O)OC[C@H]1CN(C2CCCC2)S(=O)(=O)c2c(Oc3ccccc3)cccc2O1` gave PRMT1 FP inh inactive and rCAG RNA binder inactive.
Cc1nn(-c2ccccc2)c(C)c1/C=N/n1c(-c2ccccc2Br)n[nH]c1=S was read as PRMT1 FP inh inactive, Rtt109 HAT inh inactive, ABHD5 PLIN5 PPI inactive, rCAG RNA binder inactive, LANA-H2A inh inactive and ALR H2O2 inh 96.2.
Screening CN(C)/C=C/C(=O)c1ccc(Br)s1 returned PRMT1 FP inh inactive, Rtt109 HAT inh inactive, ABHD5 PLIN5 PPI inactive, rCAG RNA binder inactive, LANA-H2A inh inactive and ALR H2O2 inh 92.
For Oc1ccc(C(=S)N2CCCC2)cc1 the results were PRMT1 FP inh inactive, Rtt109 HAT inh inactive, ABHD5 PLIN5 PPI inactive, rCAG RNA binder inactive, LANA-H2A inh inactive and ALR H2O2 inh inactive.
For O=C(O)c1ccc2c(c1)C(=O)/C(=C/c1ccccc1)C2=O the results were PRMT1 FP inh 25.4, Rtt109 HAT inh inactive, ABHD5 PLIN5 PPI inactive, rCAG RNA binder inactive, LANA-H2A inh inactive and ALR H2O2 inh inactive.
`CC(C)c1ccc(NC(=O)Nc2nc(C(N)COCc3ccccc3)cs2)cc1` (stereo not given) gave PRMT1 FP inh inactive, ABHD5 PLIN5 PPI inactive and rCAG RNA binder inactive.
For Cc1ccc(-c2nnc(SCc3ccc([N+](=O)[O-])cc3)n2-c2ccccc2)cc1 the results were PRMT1 FP inh inactive and rCAG RNA binder inactive.
Screening COc1ccnc(N2CCN(c3ccccc3)CC2)c1C#N returned PRMT1 FP inh inactive, Rtt109 HAT inh inactive, ABHD5 PLIN5 PPI inactive, rCAG RNA binder inactive, LANA-H2A inh inactive and ALR H2O2 inh 98.8.
`NC(=O)COC(=O)c1ccc(Cl)c(S(=O)(=O)N(Cc2ccccc2)c2ccc(Cl)cc2)c1` gave PRMT1 FP inh inactive, Rtt109 HAT inh inactive, ABHD5 PLIN5 PPI inactive, rCAG RNA binder inactive, LANA-H2A inh inactive and ALR H2O2 inh inactive.
Screening O=C(CSc1nc(O)c(C2CCCCC2)c(=O)[nH]1)Nc1ccc(F)cc1 returned PRMT1 FP inh inactive, Rtt109 HAT inh inactive, ABHD5 PLIN5 PPI inactive, rCAG RNA binder inactive, LANA-H2A inh inactive and ALR H2O2 inh 99.
For CCN(CC)C(=O)C1c2ccccc2Oc2ccccc21 the results were PRMT1 FP inh inactive, Rtt109 HAT inh inactive, ABHD5 PLIN5 PPI inactive, rCAG RNA binder inactive, LANA-H2A inh 13.7 and ALR H2O2 inh inactive.
Screening Cc1cc(CSC(=N)N)c(CSC(=N)N)cc1C returned PRMT1 FP inh inactive, Rtt109 HAT inh inactive, ABHD5 PLIN5 PPI inactive, rCAG RNA binder inactive, LANA-H2A inh 18.7 and ALR H2O2 inh 99.0.
For O=S1(=O)CC(N2CCC(Cc3ccccc3)CC2)CN1C1CCCCC1 (stereo not given) the results were PRMT1 FP inh inactive, ABHD5 PLIN5 PPI inactive and rCAG RNA binder inactive.
For Oc1ccc(-c2n[nH]c(=S)n2Cc2ccco2)cc1 the results were PRMT1 FP inh inactive, Rtt109 HAT inh inactive, ABHD5 PLIN5 PPI inactive, rCAG RNA binder inactive, LANA-H2A inh inactive and ALR H2O2 inh 90.7.
`O=C(OCCNC(=O)c1cc2ccccc2oc1=O)c1cccnc1` gave PRMT1 FP inh inactive, Rtt109 HAT inh inactive, ABHD5 PLIN5 PPI inactive, rCAG RNA binder inactive, LANA-H2A inh 50 and ALR H2O2 inh inactive.
`O=C(O)CCc1c(C(=O)O)[nH]c2ccccc12` gave PRMT1 FP inh inactive, Rtt109 HAT inh inactive, ABHD5 PLIN5 PPI inactive, rCAG RNA binder inactive, LANA-H2A inh inactive and ALR H2O2 inh inactive.
`CNc1nnc(-c2ccc(N(C)C)cc2)s1` gave PRMT1 FP inh inactive, Rtt109 HAT inh inactive, ABHD5 PLIN5 PPI inactive, rCAG RNA binder inactive, LANA-H2A inh inactive and ALR H2O2 inh 99.5.
Screening COC(=O)C[C@@H]1CC[C@@H]2[C@@H](COc3ccc(NC(=O)Nc4cccc(Cl)c4)cc3C(=O)N2C)O1 returned PRMT1 FP inh inactive and rCAG RNA binder inactive.
Screening CC1CCCC(C)N1C(=O)CN1C(=O)NC2(CCCCCC2)C1=O (stereo not given) returned PRMT1 FP inh inactive, ABHD5 PLIN5 PPI inactive and rCAG RNA binder inactive.
For C=CCSC1=C(C#N)C(c2ccccc2OCC)CC(=O)N1 (stereo not given) the results were PRMT1 FP inh 22, Rtt109 HAT inh inactive, ABHD5 PLIN5 PPI inactive, rCAG RNA binder inactive, LANA-H2A inh inactive and ALR H2O2 inh inactive.
Screening O=C1C(=Cc2ccc(F)cc2)CCc2ccccc21 returned PRMT1 FP inh inactive, ABHD5 PLIN5 PPI inactive and rCAG RNA binder inactive.
O=C(CC1CCCC1)N1CC[C@H]2[C@H](CCCN2Cc2cc(F)cc(F)c2)C1 was read as PRMT1 FP inh inactive and rCAG RNA binder inactive.
`Cc1ccc(NC2=CC(=O)CC(c3ccco3)C2)c(N)c1` (stereo not given) gave PRMT1 FP inh inactive, Rtt109 HAT inh inactive, ABHD5 PLIN5 PPI inactive, rCAG RNA binder inactive, LANA-H2A inh inactive and ALR H2O2 inh 98.
